# Laboratory results: PubChem BioAssay AID485298 (National Center for Advancing Translational Sciences (NCATS), 2010)
# Where “and” joins values, the source holds several entries; their conditions need not be identical. Identical values can stand only once. The whole screen tested about 320,000 compounds, of which about 740 (0.23%) were called active. A call without a number means that no potency is given here. Not shown: some 2% with an inconclusive outcome. Calls come from the whole dose curve; as a rule, active = well fitted activation curve with a large enough effect; inconclusive = small, poorly fitted or top-dose-only effect; inactive = no such curve, though single readings can be large or run the other way. For the sample, actives were picked, then their nearest neighbours and some compounds at random. Where a structure was tested more than once in an assay, its records may differ in their call.
# Assay: qHTS Assay for Small Molecule Inhibitors of Mitochondrial Division or Activators of Mitochondrial Fusion; note: nearly all actives have a fitted effect of over 45% in size
# Details: S. cerevisiae fusion-defective mutant growth rescue, CellTiterGlo 48 h; series mostly up to 46.1 µM
# Summary of the method: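 Temperature-sensitive fusion-defective S. cerevisiae (e.g. fzo1-1, mgm1-5) were grown with compound in YPEG medium (3% ethanol, 3% glycerol) for 48 hours at 37C. Growth rescue was measured as viability by CellTiterGlo luminescence after 10 minutes at ambient.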
# Potency is the fitted concentration of half-maximal effect.
row,Compound,Potency
1,O=C1CSC(=O)N1CCOCCN1C(=O)CSC1=O,inactive
2,CCCC1=Nc2cc(C(=O)NCCN3CCCC3)ccc2Sc2ccccc21,inactive
3,CCCCN(C)CCCNC(=O)c1cc(-c2cccs2)nc2ccccc12,inactive
4,Cc1ccc(C)c(NS(=O)(=O)c2cc(Br)cnc2N)c1,inactive
5,CCc1c(C)[nH]c(=S)c(C#N)c1C,inactive
6,O=C(CN1CCSCC1)N/N=C/c1ccc(F)cc1,inactive
7,COc1cc(OC)c(C(=O)Nc2ccccc2-c2ccccc2)cc1OC,15.8 µM (active)
8,COc1cccc(C(=O)NCCS(=O)(=O)NCC2CCCO2)c1 (configuration not stated),inactive
9,COc1cc(OC)cc(C(=O)N[C@H](C(=O)Nc2nc3ccccc3[nH]2)C(C)C)c1,inactive
10,O=S(=O)(NC1CCN(S(=O)(=O)c2ccc3c(c2)OCCO3)CC1)c1c(F)cccc1F,inactive
11,CCCCCc1ccc(-c2ccc(OCC)cc2)nc1,inactive
12,CCOC(=O)c1cc2c(n(-c3ccc(C)cc3)c1=O)CCCC2=O,inactive
13,CSCCC(NC(=O)c1ccco1)C(=O)Nc1cc(C)ccn1 (configuration not stated),inactive
14,CCOc1ccccc1NC(=O)CCn1cnnn1,inactive
15,C[N+](C)(CCCCCC[N+](C)(C)CCCN1C(=O)c2cccc3cccc(c23)C1=O)CCCN1C(=O)c2cccc3cccc(c23)C1=O,inactive and 16.4 µM (active)
16,Cc1csc(OCC(=O)Nc2ccc(C)c(C)c2)n1,inactive
17,O=C(CCCCCN1C(=O)c2cccc3cccc(c23)C1=O)NCc1ccco1,inactive
18,O=C(CNc1cccc(S(=O)(=O)N2CCCCC2)c1)Nc1ccccc1F,inactive
19,COc1ccc(OC)c(S(=O)(=O)n2c([N+](=O)[O-])cnc2C)c1,inactive
20,CC(C)(C)CC(=O)Nc1nnc(SCC(=O)NCc2cccs2)s1,inactive
21,N#Cc1nc(Cc2cccc3ccccc23)oc1NCc1ccc2c(c1)OCO2,11.2 µM (active)
22,NC1CCN(O)C1=O (configuration not stated),inactive
23,O=C(NCc1cccnc1)Nc1cccc(NC(=O)NCc2cccnc2)c1F,inactive

row,Compound,Potency
1,CC(C)OC(=O)c1c(NC(=O)c2ccco2)sc2c1CCCC2,inactive
2,Cc1cc(F)ccc1S(=O)(=O)Nc1ncnc2scc(-c3ccc(F)cc3)c12,inactive
3,CC1(C)CC2CC(C)(CN2c2ncnc3ccc(Br)cc23)C1 (configuration not stated),15.8 µM (active)
4,Cc1cccc2cc3c(N)c(C(=O)N4CCCc5ccccc54)sc3nc12,17.8 µM (active)
5,COc1ccc(S(=O)(=O)N2CCN(CC(=O)N3c4ccccc4CC3C)CC2)cc1OC (configuration not stated),inactive
6,Cc1ccc2nnn(Cc3cccc(C(C)(C)C)c3O)c2c1,12.6 µM (active)
7,Cc1ccc(NC(=O)CSc2sc3c(O)cc(=O)[nH]c3c2C#N)cc1C,inactive
8,Cc1ccc(SCCC(=O)OCC(=O)Nc2ncc(Cl)cc2Cl)cc1,inactive
9,Fc1ccc(Cn2nnnc2C(c2cccs2)N2CCCCCC2)cc1 (configuration not stated),inactive
10,Cc1cc(C)c(/C=C2\C(=O)Nc3ccccc32)[nH]1,inactive and 16.4 µM (active)
11,CN(c1ccccn1)c1ncnc2[nH]ncc12,inactive
12,CCn1cc(/C=C(\NC(=O)c2ccc(C)cc2)C(=O)NCCN2CCOCC2)c2ccccc21,inactive
13,Cc1c(C(=O)N2CCCc3ccccc32)oc2ccccc12,inactive
14,CN(C)S(=O)(=O)c1ccc(C(=O)NCC2(N3CCOCC3)CCCCC2)cc1,inactive
15,O=C(COC(=O)c1ccccc1)c1ccc2c(c1)OCCO2,inactive
16,C=CCn1nc(-c2ccccc2)c2c(C)onc2c1=O,inactive
17,Cc1ccc(NC(=O)Cn2nnc3sc4c(c3c2=O)CCC(C)C4)cc1 (configuration not stated),inactive
18,OCC[C@H]1C[C@H](O)[C@@H](O)[C@]2(CCc3ccccc3O2)O1,inactive
19,CCc1nccn1CCC(=O)N1CCCC(N2CCN(c3ccccc3F)CC2)C1 (configuration not stated),inactive
20,CCN(CC)c1ccc(NC(=O)CN2CCN(CC(=O)Nc3ccc(Cl)cc3)CC2)cc1,inactive
21,Cc1cccc(C(=O)Nc2ccc(-c3nc4ncccc4o3)cc2C)c1,inactive
22,Cc1ccc(C2C=C(c3ccc(Cl)cc3)Nc3nc(NC(=O)CCC(=O)O)nn32)cc1 (configuration not stated),inactive
23,COCCCNC(=O)c1ccc(CNS(=O)(=O)c2ccc(NC(C)=O)cc2)cc1,0.631 µM (active)

row,Compound,Potency
1,COc1ccc(Nc2ncnc3ccc(Br)cc23)c(OC)c1,inactive
2,COc1ccccc1-n1cnc2cc(C(=O)NCC3CCCO3)ccc21 (configuration not stated),inactive
3,COc1ccc([C@H]2CC(=O)C=C(c3ccc(C)cc3)C2)cc1,inactive
4,CCCC(C)NC(=O)C1CCN(C(=O)C2CC(=O)N(c3ccc(C)cc3)C2)CC1 (configuration not stated),inactive
5,COc1cc(OC)cc(-c2c(-c3cccs3)c3cc(-c4ccc(OC)nc4)ccc3n2C)c1,inactive
6,COC(=O)C(C)N=Cc1ccccc1 (configuration not stated),inactive
7,Cc1nc(COc2cc3oc(=O)cc(C)c3cc2Cl)cs1,inactive
8,O=S(=O)(c1cccc(C(F)(F)F)c1)N1CCN(c2cnccn2)CC1,inactive
9,COC(=O)c1cc(S(=O)(=O)NCC2CCN(Cc3ccc(Cl)cc3)CC2)cn1C,inactive
10,Cc1ccc(S(=O)(=O)N2CCCC(C(=O)N3CCN(C)CC3)C2)cc1 (configuration not stated),inactive
11,CCOC(=O)C1=C(N)N(c2ccc(C)cc2)C2=C(C(=O)CCC2)C1c1cccs1 (configuration not stated),20 µM (active)
12,C[C@H](NC(=O)C1CC(=O)N(c2ccc3c(c2)OCCO3)C1)C(=O)N1CCC(C(=O)O)CC1 (some centres not stated),inactive
13,CCc1nc2sc(C(=O)O)c(N)c2c2c1CCCC2,inactive
14,Cn1cccc1C1(C(F)(F)F)NCCNC1=O (configuration not stated),inactive
15,CCC(C)(C)n1nnnc1C(c1cccs1)N1CCN(c2nc3ccccc3s2)CC1 (configuration not stated),10 µM (active)
16,CCc1ccc(N(C(=O)c2csnn2)C(C(=O)NC2CCCCC2)c2cccnc2)cc1 (configuration not stated),inactive
17,COc1ccc(Cl)cc1NS(=O)(=O)c1cccc(C(=O)NC2CCC(O)CC2)c1 (configuration not stated),inactive
18,COC(=O)c1c(NC(=O)CSc2nncs2)sc2c1CCCCC2,inactive
19,O=C1C=C(c2cccc(Cl)c2O)C[C@@H](c2ccc(F)cc2)C1,11.2 µM (active)
20,Cc1cc(C)cc(C(=O)OCC(=O)NCCNC(=O)COC(=O)c2cc(C)cc(C)c2)c1,inactive
21,CN(c1ccccc1)S(=O)(=O)c1cc(C(=O)OCC(=O)N2CCN(C(=O)c3ccco3)CC2)ccc1Cl,inactive
